The target in assay [1] is Retinoic acid receptor RXR-alpha (Homo sapiens) (UniProt P19793). Nature of the assay: ATG_RXRa_TRANS: Attagene TRANS-FACTORIAL HepG2 Assay for human Retinoid X Receptor alpha (RXRa) (AID 2283012; active = hit-call score of the fitted dose curve at least 0.9, where 1 is the maximum). The procedure, abridged:
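Measures exogenous chimeric NR-GAL4 activity in transfected HepG2 liver cells after 24 h of dosing. Induced reporter mRNA was detected by RT-PCR with capillary electrophoresis, and gain of signal was analysed against DMSO.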

For assay [2], the target named is human Thyroid Receptor alpha (THRa1), THRA (gene 7067) (UniProt P10827). Description: ATG_THRa1_TRANS: Attagene TRANS-FACTORIAL HepG2 Assay for human Thyroid Receptor alpha (THRa1) (AID 2283014; active = hit-call score of the fitted dose curve at least 0.9, where 1 is the maximum). The method, boiled down:
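Reporter transcript induction, read by capillary electrophoresis of 6-FAM-labelled RT-PCR products, reflects activity of a transfected THRa1-Gal4 fusion in HepG2 liver cells. Cells were dosed for 24 h; activity was fitted in the positive direction against DMSO.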

Read-out in assay [3]: E-selectin (Homo sapiens) (UniProt P16581)
Nature of the assay: BSK_3C_Eselectin: BioMAP Diversity Plus: 3C Assay for Eselectin Biomarker Activity (AID 2283015). As to conditions: primary human endothelial cells (HUVEC); actives raise or lower the signal. The procedure, abridged: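 ELISA read-out of E-selectin on endothelial monolayers after 24 h chemical treatment. Human umbilical vein primary cells served as the system, with DMSO defining baseline activity for bidirectional fitting.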

Read-out in assay [4]: Interleukin-1 alpha (IL1a), IL1A (gene 3552)
Description: BSK_BE3C_IL1a: BioMAP Diversity Plus: BE3C Assay for Interleukin-1 alpha (IL1a) Biomarker Activity (AID 2283016). As to conditions: primary human bronchial epithelial cells; actives raise or lower the signal. The procedure, abridged: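 Signal from IL-1a ELISA, taken 24 h after chemical dosing of human bronchial epithelial cells, is compared with DMSO as baseline using bidirectional curve fitting.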

Read-out in assay [5]: Monocyte Chemoattractant Protein-1 (MCP1), CCL2 (gene 6347)
Nature of the assay: BSK_3C_MCP1: BioMAP Diversity Plus: 3C Assay for Monocyte Chemoattractant Protein-1 (MCP1) Biomarker Activity (AID 2283017). As to conditions: primary human endothelial cells (HUVEC); actives raise or lower the signal. The procedure, abridged:
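ELISA read-out of MCP-1 from human umbilical vein endothelial cell cultures harvested 24 h post-dosing. Gain or loss of signal was fitted relative to DMSO.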

Read-out in assay [6]: Monocyte Chemoattractant Protein-1 (MCP1), CCL2 (gene 6347)
Description: BSK_4H_MCP1: BioMAP Diversity Plus: 4H Assay for Monocyte Chemoattractant Protein-1 (MCP1) Biomarker Activity (AID 2283018). As to conditions: primary human endothelial cells (HUVEC); actives raise or lower the signal. The method, boiled down: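 Endothelial cells from umbilical vein were treated with test chemical, then after 24 h MCP-1 levels were quantified by ELISA; endpoint values came from bidirectional fitting with DMSO as baseline of activity.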

Read-out in assay [7]: Human Leukocyte Antigen - DR isotype (HLADR), HLA-DRA (gene 3122)
Description: BSK_3C_HLADR: BioMAP Diversity Plus: 3C Assay for Human Leukocyte Antigen - DR isotype (HLADR) Biomarker Activity (AID 2283019). The settings on record: primary human endothelial cells (HUVEC); actives raise or lower the signal. The procedure, abridged: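 ELISA readout of surface HLA-DR on human umbilical vein endothelium, taken 24 h after chemical treatment. Gain- and loss-of-signal were both fitted relative to DMSO.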

Read-out in assay [8]: Interleukin-8 (IL8), CXCL8 (gene 3576)
Description: BSK_3C_IL8: BioMAP Diversity Plus: 3C Assay for Interleukin-8 (IL8) Biomarker Activity (AID 2283020). The settings on record: primary human endothelial cells (HUVEC); actives raise or lower the signal. The procedure, abridged: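 Endothelial primary cells of human umbilical vein origin are dosed with chemical; after 24 h the IL-8 biomarker is measured by ELISA, and concentration–response is fitted in both directions versus DMSO.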

Read-out in assay [9]: Monokine induced gamma interferon (MIG), CXCL9 (gene 4283)
Description: BSK_3C_MIG: BioMAP Diversity Plus: 3C Assay for Monokine induced gamma interferon (MIG) Biomarker Activity (AID 2283021).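 Also: MIG protein level measured by immunoassay in the treated endothelial cultures.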 The settings on record: primary human endothelial cells (HUVEC); actives raise or lower the signal. The method, boiled down:
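Endothelial primary cells (human umbilical vein) are dosed with test chemical in the 3C system. MIG levels are measured by ELISA at 24 h and fitted in both directions relative to DMSO.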

The target of assay [10] is human Vitamin D Receptor (VDR), VDR (gene 7421) (UniProt P11473). Description: ATG_VDR_TRANS: Attagene TRANS-FACTORIAL HepG2 Assay for human Vitamin D Receptor (VDR) (AID 2283022; active = hit-call score of the fitted dose curve at least 0.9, where 1 is the maximum). The method, boiled down: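 Steps: transfect HepG2 with GAL4-UAS-driven reporter constructs; dose compounds 24 h; isolate RNA, reverse-transcribe, PCR-amplify with 6-FAM-labelled primer extension and HpaI digestion; quantify fragments by capillary electrophoresis relative to DMSO.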
Sequence of human Vitamin D Receptor (VDR), VDR (gene 7421) (P11473 whole entry, looked up, the tested form may be a part): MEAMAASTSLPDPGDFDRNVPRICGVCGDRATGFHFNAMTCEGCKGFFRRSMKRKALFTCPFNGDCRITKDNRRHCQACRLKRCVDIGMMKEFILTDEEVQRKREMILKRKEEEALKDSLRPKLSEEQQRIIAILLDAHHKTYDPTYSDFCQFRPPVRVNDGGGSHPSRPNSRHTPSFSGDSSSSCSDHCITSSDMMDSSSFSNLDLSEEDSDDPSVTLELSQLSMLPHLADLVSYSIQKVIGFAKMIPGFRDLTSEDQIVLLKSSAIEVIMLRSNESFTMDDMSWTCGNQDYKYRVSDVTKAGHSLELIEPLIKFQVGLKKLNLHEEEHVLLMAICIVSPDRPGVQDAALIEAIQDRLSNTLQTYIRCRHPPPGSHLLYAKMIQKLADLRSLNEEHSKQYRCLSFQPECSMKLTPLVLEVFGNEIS

Assay [11] in a line: BSK_3C_SRB: Viability Assessment in the BioMAP Diversity Plus: 3C Assay (AID 2283023).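 Also: fitted both ways against DMSO so a hit may be signal rise or drop.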 As to conditions: primary human endothelial cells (HUVEC). The method, boiled down: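 Absorbance at 560 nm of sulforhodamine B-stained (0.1%) total protein served as a cytotoxicity readout in human umbilical vein endothelial cells, 24 h after chemical treatment. Signal was fitted bidirectionally relative to DMSO.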

Read-out in assay [12]: Matrix Metallopeptidase 1 (MMP1), MMP1 (gene 4312)
Description: BSK_BE3C_MMP1: BioMAP Diversity Plus: BE3C Assay for Matrix Metallopeptidase 1 (MMP1) Biomarker Activity (AID 2283024). The settings on record: primary human bronchial epithelial cells; actives raise or lower the signal. The method, boiled down: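 MMP1 signal, measured by ELISA after a 24 h chemical exposure of human primary bronchial epithelial cells, is analysed with bidirectional fitting using DMSO as negative control.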

Assay [13] is described as follows: BSK_3C_Vis: BioMAP Diversity Plus: 3C Assay for Morphology Visualization (AID 2283025).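 Also: fitted both ways so gain or loss versus DMSO counts.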 As to conditions: primary human endothelial cells (HUVEC). The method, boiled down: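 Morphology read by light microscopy serves as a background control for the multiplexed 3C assay in human umbilical vein endothelial cells, taken 24 h after dosing, with DMSO as the negative control and bidirectional curve fitting.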

Read-out in assay [14]: Pselectin, SELP (gene 6403)
Description: BSK_4H_Pselectin: BioMAP Diversity Plus: 4H Assay for Pselectin Biomarker Activity (AID 2283026). As to conditions: primary human endothelial cells (HUVEC); actives raise or lower the signal. The procedure, abridged:
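Endothelial primary cells (human umbilical vein) are dosed, incubated 24 h, and assayed for surface P-selectin by ELISA; responses in either direction are fitted relative to the DMSO negative control.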

Assay [15] is described as follows: BSK_4H_SRB: Viability Assessment in the BioMAP Diversity Plus: 4H Assay (AID 2283027).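 Also: cells exposed to compound for 24 h before staining; curves fitted both ways versus DMSO so AC50 may be loss or gain.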 The settings on record: primary human endothelial cells (HUVEC). The method, boiled down:
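Cytotoxicity read-out in primary human endothelial cells: after 24 h compound exposure, cells were TCA-fixed (10%), stained with 0.1% SRB and absorbance taken at 560 nm. Values fitted in both directions relative to DMSO.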

Assay [16] can be described thus: BSK_BE3C_SRB: Viability Assessment in the BioMAP Diversity Plus: BE3C Assay (AID 2283028).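 Also: fitted both ways so AC50 may mark signal gain or loss versus DMSO.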 The settings on record: primary human bronchial epithelial cells. The procedure, abridged: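 Cells (human bronchial epithelial, primary) are treated with chemicals, and after 24 h the parallel cultures are fixed in 10% TCA. These are then stained with 0.1% SRB and read at 560 nm. Gain or loss of signal is fitted relative to DMSO.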

Read-out in assay [17]: Thrombomodulin, THBD (gene 7056)
Description: BSK_3C_Thrombomodulin: BioMAP Diversity Plus: 3C Assay for Thrombomodulin Biomarker Activity (AID 2283029). As to conditions: primary human endothelial cells (HUVEC); actives raise or lower the signal. The procedure, abridged:
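Endothelial cells from umbilical vein are dosed with test chemical and incubated 24 h. Thrombomodulin is then quantified by ELISA, with DMSO serving as negative control and activity baseline.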

Read-out in assay [18]: Urokinase-type plasminogen activator receptor (uPAR), PLAUR (gene 5329)
Nature of the assay: BSK_4H_uPAR: BioMAP Diversity Plus: 4H Assay for Urokinase-type plasminogen activator receptor (uPAR) Biomarker Activity (AID 2283030). The settings on record: primary human endothelial cells (HUVEC); actives raise or lower the signal. The procedure, abridged:
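Cell-surface uPAR ELISA signal, measured 24 h after dosing human umbilical vein endothelial cells, was analyzed with bidirectional fitting relative to DMSO. Parallel SRB staining of total protein tracked overt cytotoxicity.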

Read-out in assay [19]: Vascular endothelial growth factor receptor 2 (Homo sapiens) (UniProt P35968)
Nature of the assay: BSK_4H_VEGFRII: BioMAP Diversity Plus: 4H Assay for Vascular endothelial growth factor receptor 2 (VEGFR2) Biomarker Activity (AID 2283031).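 Also: cell-surface VEGFR2 protein level quantified by ELISA.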 As to conditions: primary human endothelial cells (HUVEC); actives raise or lower the signal. The method, boiled down: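 ELISA read-out of VEGFRII in primary human umbilical vein endothelium, taken 24 h after chemical treatment. Responses are expressed relative to DMSO, with bidirectional fitting.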

SMILES strings stand for the structures. Inconclusive results are not listed. The source made the active and inactive calls. The calls were made as follows, unless noted: active = hit-call score of the fitted dose curve at least 0.9, where 1 is the maximum; inactive = score below 0.9.

Sequence of Retinoic acid receptor RXR-alpha (Homo sapiens) (P19793 whole entry, looked up, the tested form may be a part): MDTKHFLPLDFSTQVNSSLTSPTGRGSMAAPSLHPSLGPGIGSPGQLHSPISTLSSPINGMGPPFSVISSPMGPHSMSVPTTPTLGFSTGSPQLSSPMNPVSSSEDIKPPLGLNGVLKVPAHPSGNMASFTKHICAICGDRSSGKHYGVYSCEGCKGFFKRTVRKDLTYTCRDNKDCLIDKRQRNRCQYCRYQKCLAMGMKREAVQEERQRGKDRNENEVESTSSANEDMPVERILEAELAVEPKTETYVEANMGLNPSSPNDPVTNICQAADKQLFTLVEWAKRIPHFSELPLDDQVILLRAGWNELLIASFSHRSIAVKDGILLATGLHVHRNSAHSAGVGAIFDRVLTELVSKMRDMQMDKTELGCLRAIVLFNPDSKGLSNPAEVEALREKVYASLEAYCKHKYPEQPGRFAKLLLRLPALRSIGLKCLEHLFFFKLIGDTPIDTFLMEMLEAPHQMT
Sequence of human Thyroid Receptor alpha (THRa1), THRA (gene 7067) (P10827 whole entry, looked up, the tested form may be a part): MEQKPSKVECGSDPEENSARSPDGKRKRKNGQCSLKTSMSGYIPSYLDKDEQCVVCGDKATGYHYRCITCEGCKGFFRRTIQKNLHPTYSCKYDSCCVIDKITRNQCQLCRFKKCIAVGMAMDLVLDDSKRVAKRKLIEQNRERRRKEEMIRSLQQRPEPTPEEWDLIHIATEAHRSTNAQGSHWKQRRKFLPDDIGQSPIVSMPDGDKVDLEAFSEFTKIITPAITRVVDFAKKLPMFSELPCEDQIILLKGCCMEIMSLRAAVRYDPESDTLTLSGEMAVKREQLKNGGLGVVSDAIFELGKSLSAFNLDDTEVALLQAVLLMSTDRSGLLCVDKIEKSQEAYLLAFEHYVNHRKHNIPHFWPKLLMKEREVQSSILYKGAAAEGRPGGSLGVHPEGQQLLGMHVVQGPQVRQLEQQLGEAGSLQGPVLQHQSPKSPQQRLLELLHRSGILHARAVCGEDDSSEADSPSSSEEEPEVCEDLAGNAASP
Sequence of E-selectin (Homo sapiens) (P16581 whole entry, looked up): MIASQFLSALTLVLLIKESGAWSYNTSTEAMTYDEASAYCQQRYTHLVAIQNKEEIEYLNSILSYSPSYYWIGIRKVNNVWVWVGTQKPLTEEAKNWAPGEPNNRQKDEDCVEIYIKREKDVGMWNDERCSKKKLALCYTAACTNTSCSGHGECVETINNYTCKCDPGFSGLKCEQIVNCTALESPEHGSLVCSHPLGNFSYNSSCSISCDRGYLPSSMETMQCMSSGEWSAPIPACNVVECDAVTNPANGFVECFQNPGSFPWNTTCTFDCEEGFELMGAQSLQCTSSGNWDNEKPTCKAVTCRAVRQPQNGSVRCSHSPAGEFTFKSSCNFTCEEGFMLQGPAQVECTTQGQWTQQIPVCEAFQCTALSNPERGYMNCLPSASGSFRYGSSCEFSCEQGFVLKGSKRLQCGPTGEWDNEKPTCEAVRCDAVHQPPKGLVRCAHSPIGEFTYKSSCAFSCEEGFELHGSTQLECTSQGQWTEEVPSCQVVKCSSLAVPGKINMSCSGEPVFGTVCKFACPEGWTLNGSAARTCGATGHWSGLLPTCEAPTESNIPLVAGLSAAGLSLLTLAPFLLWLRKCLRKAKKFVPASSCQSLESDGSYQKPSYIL

Take `CCC(C)c1cc([N+](=O)[O-])cc([N+](=O)[O-])c1OC(=O)OC(C)C` (stereo not given): the AC50 in assay [1] is 32.6 µM (active); in assay [3], 17.9 µM (active); in assay [4], 25.4 µM (active); in assay [5], 29.5 µM (active); in [6], 5.06 µM (active); in assay [7] it was 9.38 µM (active). The AC50 in [8] was 34.1 µM (active); in assay [9], 33.2 µM (active); in [11] it was 14.1 µM (active); in assay [12], 35.1 µM (active); in assay [13], 12 µM (active); in assay [14], 9.75 µM (active). For the same compound, the AC50 is 13.9 µM (active) in assay [15]; 29.4 µM (active) in assay [16]; 20 µM (active) in assay [17]; 13 µM (active) in [18]; 9.93 µM (active) in [19]. In addition, the result in assay [2] and in assay [10] was inactive.
Consider `C[C@H]1O[C@@H](O[C@H]2[C@@H](O)C[C@H](O[C@H]3[C@@H](O)C[C@H](O[C@H]4CC[C@@]5(C)[C@H](CC[C@@H]6[C@@H]5C[C@@H](O)[C@]5(C)[C@@H](C7=CC(=O)OC7)CC[C@]65O)C4)O[C@@H]3C)O[C@@H]2C)C[C@H](O)[C@@H]1O`, for which the compound was called inactive in assay [1], in [2] and in assay [10].
Regarding `CCc1ccc(O)cc1`, the result in assay [1] and in assay [10] was inactive.
On to `CCOC(=O)c1ccc(N)cc1`, for which the call in assay [1], in assay [2] and in assay [10] was inactive.
In the case of `CC(O)C1CCCCC1` (stereo not given), the compound was classed as inactive in assay [1], in assay [2] and in assay [10].
`CCOC(=O)COC(=O)c1cc(Oc2ccc(C(F)(F)F)cc2Cl)ccc1[N+](=O)[O-]`: the outcome in [1] and in [2] was inactive.
Consider `CC(C)(C)CC(C)(C)c1ccc(OCCOCC[N+](C)(C)Cc2ccccc2)cc1`, for which the call in assay [1], in assay [2], in assay [10] and in [17] was inactive. Further, the AC50 was 6.62 µM (active) in assay [3]; 7.26 µM (active) in assay [4]; 5 µM (active) in assay [5]; 3.9 µM (active) in assay [6]; 5 µM (active) in assay [7]; 5 µM (active) in assay [8]. The AC50 in assay [9] is 8.17 µM (active); in assay [11] it was 4.62 µM (active); in [12], 6.86 µM (active); in [13], 9.69 µM (active); in [14], 5 µM (active); in [15], 5.82 µM (active). Further, the AC50 in assay [16] was 8.4 µM (active); in [18] it was 4.64 µM (active).

By AC50 is commonly meant the concentration giving half of the maximal activity seen.

The record behind these values is PubChem BioAssay (EPA / NIEHS).
